According to PubChem BioAssay (NCATS):
Results filed as inconclusive are left out. Calls of active or inactive are those of the source. The call rests on the fitted dose curve; in most records, active means well fitted curve in the direction sought with a large enough effect; inconclusive means small, poorly fitted or top-dose-only effect, or another doubt; inactive means no such curve, though single readings can be large; an effect the other way counts as inactive or inconclusive.

Assays:
[1] = target: Glutathione peroxidase 1 (Homo sapiens) (UniProt P07203); experiment: Primary qHTS Assay for Inhibitors of Recombinant Selenoprotein Glutathione Peroxidase 1 (GPX1) (AID 1845191); further: nearly all actives have a fitted effect of over 65% in size; on activity, negative = inhibition: on the % scale 0 is the no-effect control and ±100 the full control effect
In short: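 GPX1 10 nM, GR 100 nM, GSH 1 mM, NADPH 0.5 mM, CHP 0.5 mM (final). 30-min cpd preincubation, RT. Ex340/Em450 read t=0, t=15 min.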

[2] = target: Phospholipid hydroperoxide glutathione peroxidase GPX4 (Homo sapiens) (UniProt P36969); experiment: Primary qHTS Assay for Inhibitors of Recombinant Selenoprotein Glutathione Peroxidase 4 (GPX4) (AID 1845192); further: nearly all actives have a fitted effect of over 65% in size; on activity change, negative = inhibition: series mostly up to about 50 µM; on the % scale 0 is the no-effect control and ±100 the full control effect
In short: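 qHTS, GR-coupled: GPX4 200 nM + cpd 30 min RT → GSH 1 mM, NADPH 0.5 mM, GR 100 nM → CHP 0.5 mM start; fluor 340/450 at t0 and t15 min; no-enzyme wells as control.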

[3] = target: Luciferin 4-monooxygenase (Photinus pyralis) (UniProt P08659); experiment: Primary firefly luciferase (FLuc) qHTS assay for identification of artifact compounds. (AID 1845220); further: nearly all actives have a fitted effect of over 60% in size; further: potency means the concentration at half of the fitted maximal effect;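 on activity change, negative = inhibition: series mostly up to about 54 µM; plate controls were DMSO vehicle for no effect and no enzyme for full effect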
In short: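 qHTS, 15 min compound preincubation with substrate (10 uM luciferin, 10 uM ATP) at RT, then 10 nM FLuc; 5 min; luminescence; % inhibition vs no-enzyme/DMSO controls, 4-parameter Hill fit.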

[4] = Primary fluorescence-based thiol-reactive (MSTI) qHTS assay for identification of artifact compounds. (AID 1845221);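 further: series mostly up to about 54 µM; thiol-reactive compounds lower the probe fluorescence signal; nearly all actives have a fitted effect of over 65% in size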
In short: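 qHTS titration of compound; 4 uM MSTI, PBS pH 7.4, 2% DMSO; 1 h RT, dark; fluorescence 525/598 nm; normalized to Acetyl-MSTI and MSTI; 4-parameter Hill fit.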

[5] = test system: Nanoluciferase (engineered Oplophorus gracilirostris luciferase); experiment: Primary Nanoluciferase (NLuc) qHTS assay for identification of artifact compounds. (AID 1845222); further: series mostly up to about 54 µM
In short: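 Luminescence read-out of secreted NLuc in S16 cell conditioned medium (1:55); compounds tested with 15 min RT preincubation, then Nano-Glo substrate 1:100, 5 min. % inhibition vs no-enzyme and DMSO controls, 4-parameter Hill fit.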

[6] = Primary redox qHTS assay for identification of artifact compounds. (AID 1845223);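 further: 0% = DMSO and 100% = reference compound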
In short: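 Redox-cycling detection via DTT (250 uM final) oxidation coupled to Amplex Red (25 uM)/HRP (250 mU/mL) in HBSS. 15 min preincubation plus 30 min after DTT, room temperature. Ex/Em 525/598 nm; 4-parameter Hill fit against DMSO and 10 uM DA3003.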

Sequence of Phospholipid hydroperoxide glutathione peroxidase GPX4 (Homo sapiens) (P36969 whole entry, looked up): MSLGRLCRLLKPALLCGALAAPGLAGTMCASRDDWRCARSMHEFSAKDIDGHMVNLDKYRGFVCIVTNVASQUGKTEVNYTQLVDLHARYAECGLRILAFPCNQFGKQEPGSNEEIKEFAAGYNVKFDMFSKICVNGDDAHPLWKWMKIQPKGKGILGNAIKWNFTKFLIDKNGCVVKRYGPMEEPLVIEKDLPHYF
Sequence of Glutathione peroxidase 1 (Homo sapiens) (P07203 whole entry, looked up): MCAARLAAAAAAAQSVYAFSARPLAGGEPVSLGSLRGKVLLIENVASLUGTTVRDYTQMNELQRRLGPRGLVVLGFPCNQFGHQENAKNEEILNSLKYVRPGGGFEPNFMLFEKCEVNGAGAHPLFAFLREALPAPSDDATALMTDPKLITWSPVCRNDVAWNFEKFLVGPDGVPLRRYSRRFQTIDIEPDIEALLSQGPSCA

Cc1cccc(-c2[nH]ncc2-c2ccnc3ccccc23)n1
inactive: Potency [1] | Potency [2] | Potency [3] | Potency [4] | Potency [5] | Potency [6]

O=C(Nc1ccc(-n2nc(C(F)(F)F)cc2C(F)(F)F)cc1)c1ccncc1F
inactive: Potency [1] | Potency [2] | Potency [3] | Potency [4] | Potency [5] | Potency [6]

C=C(C)[C@@H]1CC[C@]2(C(=O)O)CC[C@]3(C(=O)O)[C@H](CCC4[C@@]5(C)CCC(=O)C(C)(C)C5CC[C@]43C)C12 (some centres not stated)
inactive: Potency [1] | Potency [2] | Potency [3] | Potency [4] | Potency [5] | Potency [6]

Cc1cc(C)c(-n2cc(C)c3c(Cl)nc(C)nc32)c(C)c1
inactive: Potency [1] | Potency [2] | Potency [3] | Potency [4] | Potency [5] | Potency [6]

CC(=O)CC(=O)Nc1ccc(Cl)c(C(F)(F)F)c1
inactive: Potency [1] | Potency [2] | Potency [3] | Potency [4] | Potency [5] | Potency [6]

O=C(Nc1ccnc(NC(=O)C2CC2)c1)c1c(Cl)cccc1Cl
inactive: Potency [1] | Potency [2] | Potency [3] | Potency [4] | Potency [5] | Potency [6]

O=C(N[C@H](Cc1cscn1)C(=O)N[C@@H](CC1CCCCC1)[C@@H](O)[C@@H](O)C1CC1)c1nc2ccccc2[nH]1
inactive: Potency [1] | Potency [2] | Potency [3] | Potency [4] | Potency [5] | Potency [6]

CCCCNc1ncc2c(-c3ccc(S(=O)(=O)N4CCOCC4)cc3)nn(C3CCC(O)CC3)c2n1 (configuration not stated)
inactive: Potency [1] | Potency [2] | Potency [3] | Potency [4] | Potency [5] | Potency [6]

COc1c(C(O)CC(C)C)ccc2c1C(=O)OCc1cc(C)cc(O)c1O2 (configuration not stated)
inactive: Potency [1] | Potency [2] | Potency [3] | Potency [4] | Potency [5] | Potency [6]

CC(=O)O[C@@H]1[C@H](O[C@@H]2O[C@@H](CO)[C@H](O)[C@H]2O)[C@@H](O[C@@H]2O[C@@H](C)[C@H](O[C@@H]3OC[C@@H](O)[C@H](O)[C@H]3O)[C@@H](O)[C@H]2O)[C@H](OC(=O)[C@]23CCC(C)(C)C[C@H]2C2=CCC4[C@@]5(C)CC[C@H](O[C@@H]6O[C@H](C(=O)O)[C@@H](O)[C@H](O)[C@H]6O[C@@H]6O[C@H](CO)[C@H](O)[C@H](O)[C@H]6O)[C@@](C)(C=O)C5CC[C@@]4(C)[C@]2(C)C[C@H]3O)O[C@@H]1C (some centres not stated)
inactive: outcome [1] inactive [at 9.52 µM] | activity change, negative = inhibition [2] -0.242% [at 9.73 µM] | outcome [3] inactive [at 11.6 µM] | activity change, negative = thiol reactive [4] 435% [at 11.5 µM] | activity, negative = inhibition [5] 0% [at 11.6 µM] | redox activity (% of DA3003) [6] 9.67% [at 11.5 µM]

C=C(C)C(=O)O[C@H]1[C@H]2C(=C)C(=O)O[C@@H]2C[C@@H](C)[C@@H]2O[C@@H]2C(=O)[C@](C)(O)[C@@H]1OC(=O)C(=C)C
inactive: Potency [1] | Potency [2] | Potency [3] | Potency [4] | Potency [5] | Potency [6]

CC#CC(=O)Nc1ccc2ncnc(Nc3cccc(Br)c3)c2c1
inactive: Potency [1] | Potency [2] | Potency [3] | Potency [4] | Potency [5] | Potency [6]

O=C(Nc1cccnc1)c1cc(-c2ccnc(F)c2)ccc1OCc1ccccc1
inactive: Potency [1] | Potency [2] | Potency [3] | Potency [4] | Potency [5] | Potency [6]

Cc1ccc(C2(C(=O)N3CCC(n4nc(-c5ccccc5)oc4=O)CC3)CC2)cc1
inactive: Potency [1] | Potency [2] | Potency [3] | Potency [4] | Potency [5] | Potency [6]

Fc1ccc(-c2cncc(CN3CCN(c4cccc5c4OCCO5)CC3)c2)cc1
inactive: Potency [1] | Potency [2] | Potency [3] | Potency [4] | Potency [5] | Potency [6]

CCc1cnc(N2CCC(c3nc(COc4ccc(-n5cnnn5)cc4)cs3)CC2)nc1
inactive: Potency [1] | Potency [2] | Potency [3] | Potency [4] | Potency [5] | Potency [6]

Cn1c(SCC(=O)N2CCC[C@H]2C(=O)Nc2ccccc2-c2ccccc2)nc2ccccc21
inactive: Potency [1] | Potency [2] | Potency [3] | Potency [4] | Potency [5] | Potency [6]

O=C(Nc1cccc2cccnc12)c1ccc(N2C(=O)[C@@H]3C4C=CC(C4)[C@@H]3C2=O)cc1
inactive: Potency [1] | Potency [2] | Potency [3] | Potency [4] | Potency [5] | Potency [6]

CC(C)(C)NC(=O)[C@H]1CC[C@H]2[C@@H]3CC[C@H]4NC(=O)CC[C@]4(C)[C@H]3CC[C@]12C
inactive: Potency [1] | Potency [2] | Potency [3] | Potency [4] | Potency [5] | Potency [6]

O=C(N[C@@H]1CCCc2c1cnn2-c1ccc(F)cc1F)c1ccccn1
inactive: Potency [1] | Potency [2] | Potency [3] | Potency [4] | Potency [5] | Potency [6]

C=C1C(=O)O[C@@H]2C[C@H](C)[C@@H]3CC(=O)C(C)=C3C[C@H]12
inactive: Potency [1] | Potency [2] | Potency [3] | Potency [4] | Potency [5] | Potency [6]

COc1ccc([C@H]2Cc3cccc(O)c3C(=O)O2)cc1OC
inactive: Potency [1] | Potency [2] | Potency [3] | Potency [4] | Potency [5] | Potency [6]

O=C(Nc1ccc(Cl)cc1)C1CCCN(C(=O)c2cccc(-c3ccco3)c2)C1 (configuration not stated)
inactive: Potency [1] | Potency [2] | Potency [3] | Potency [4] | Potency [5] | Potency [6]

C=C1CCC[C@]2(C)CC/C(=C(/CO)C(=O)OC)C[C@@H]12
inactive: Potency [1] | Potency [2] | Potency [3] | Potency [4] | Potency [5] | Potency [6]

CCNC(=O)Nc1ccc(-c2nc3c(c(N4CCOCC4C)n2)CCN(C2COC2)C3)cc1 (configuration not stated)
inactive: Potency [1] | Potency [2] | Potency [3] | Potency [4] | Potency [5] | Potency [6]

CCC(C)CNCC(=O)N1CCC2SC=CC2C1COc1cccc(C)c1 (configuration not stated)
inactive: Potency [1] | Potency [2] | Potency [3] | Potency [4] | Potency [5] | Potency [6]

COC(=O)N1CCC(n2ncc3c(N4CCOCC4)nc(-c4ccc(NC(=O)NC5CC5)cc4)nc32)CC1
inactive: Potency [1] | Potency [2] | Potency [3] | Potency [4] | Potency [5] | Potency [6]

Cc1ccccc1CN1CCn2c1nc1c(c2=O)CN(Cc2ccccc2)CC1
inactive: Potency [1] | Potency [2] | Potency [3] | Potency [4] | Potency [5] | Potency [6]

C#CCOc1ccc2c(c1)c(-c1ccc(C(C)C)cc1)nc(=O)n2C(C)C
inactive: Potency [1] | Potency [2] | Potency [3] | Potency [4] | Potency [5] | Potency [6]

O=C(Nc1ccc(N2C(=O)[C@@H]3[C@H](C2=O)[C@@H]2C=C[C@H]3C2)c(Cl)c1)c1ccccn1
inactive: Potency [1] | Potency [2] | Potency [4] | Potency [5] | Potency [6]
active: Potency [3] 19 µM

O=C(CSc1nc2ccccc2c(=O)n1-c1ccccc1)Nc1ccc2c(c1)CCC2
inactive: Potency [1] | Potency [2] | Potency [3] | Potency [4] | Potency [5] | Potency [6]

C=C[C@@]12COC(=O)C(=C)[C@@H]1[C@@H](O)[C@H](C(=C)C(=O)OC)[C@@H](O)C2
inactive: Potency [1] | Potency [2] | Potency [3] | Potency [4] | Potency [5] | Potency [6]
